Among the test systems are NCI-H23 lung; NCI-H322M lung; HOP-62 NSCLC; NCI-H460 lung; HOP-92 NSCLC; NCI-H522 lung; A549/ATCC NSCLC; 786-0 renal; COLO 205 colon; DU-145 prostate; K-562 leukemia; MALME-3M melanoma; MDA-MB-231 breast; RXF 393 renal; SF-268 CNS; SF-295 CNS; SF-539 CNS; UACC-257 melanoma; M14 melanoma.
Holding throughout (assay): NCI-60 one-dose screen, 48 h (100 = growth as untreated, 0 = no growth, -100 = all killed)
Conditions in all cases: 10 µM unless noted

Eight compounds from PubChem BioAssay (NCI) can be followed below.

About 83,000 compounds went through this panel and 20% of them were active in at least one assay; those are over-represented in the sample as a whole.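 Single-concentration screen, 48 h exposure, 96-well plates. Endpoint: percent growth. Below 10 = active.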 Values without a mark were called inactive. Calls of active or inactive are those of the source.

In the case of `CCOC(=O)CNC1=C(Cl)C(=O)N(Cc2ccc(Cl)cc2)C1=O`, the growth in the experiment with NCI-H23 lung was 102%; with NCI-H322M lung it was 97%; in the experiment with HOP-62 NSCLC, 98%; in the experiment on NCI-H460 lung, 104%; in the experiment with HOP-92 NSCLC, 93.4%; in the experiment with NCI-H522 lung, 89.1%. The growth in the experiment with A549/ATCC NSCLC is 106%; with 786-0 renal it was 99%; in the experiment on COLO 205 colon it was 118%; in the experiment on DU-145 prostate, 113%; in the experiment on K-562 leukemia, 106%; in the experiment with MALME-3M melanoma, 93.9%. Besides, the growth in the experiment on MDA-MB-231 breast is 104%; with RXF 393 renal it was 120%; in the experiment with SF-268 CNS, 98.5%; with SF-295 CNS, 108%; in the experiment on SF-539 CNS, 90.6%; with UACC-257 melanoma, 106%. In addition, the growth in the experiment on M14 melanoma is 105%.
Regarding `C/C(=N\Nc1ccccc1)c1ccc(NC2=CC(=O)c3ccccc3C2=O)cc1`, the growth in the experiment with NCI-H23 lung is 21.4%; with NCI-H322M lung, 79%; with HOP-62 NSCLC, 46.1%; in the experiment on NCI-H460 lung it was 23.5%; in the experiment with HOP-92 NSCLC it was 113%; in the experiment with NCI-H522 lung, 42.9%. Also, the growth with A549/ATCC NSCLC was 48.5%; in the experiment with 786-0 renal, 94.1%; in the experiment with COLO 205 colon it was 88.2%; with DU-145 prostate, 50.7%; in the experiment on K-562 leukemia, 19.4%; in the experiment on MALME-3M melanoma, -65% (active). Further, the growth in the experiment with MDA-MB-231 breast is 62.4%; in the experiment with RXF 393 renal it was 92.1%; in the experiment with SF-268 CNS, 64.4%; in the experiment with SF-295 CNS, 55.2%; with SF-539 CNS, 92.9%; in the experiment with UACC-257 melanoma, 67.9%. Further, the growth in the experiment on M14 melanoma is 26.3%.
For the compound `ClC(Cl)c1nc(-c2ccccc2)n2nc(-c3ccccc3)cc2n1`, the growth is -17.6% (active) in the experiment on NCI-H23 lung; -41.7% (active) in the experiment on NCI-H322M lung; -3.61% (active) in the experiment with HOP-62 NSCLC; -58.2% (active) in the experiment with NCI-H460 lung; 3.98% (active) with HOP-92 NSCLC; 29.9% in the experiment with NCI-H522 lung. Besides, the growth is -16.2% (active) in the experiment on A549/ATCC NSCLC; 42.9% with 786-0 renal; -40.3% (active) in the experiment on COLO 205 colon; -12% (active) in the experiment with DU-145 prostate; 31.2% with K-562 leukemia; 55.9% in the experiment with MALME-3M melanoma. The growth with MDA-MB-231 breast is 2.2% (active); in the experiment on RXF 393 renal it was -68% (active); in the experiment on SF-268 CNS it was 11.9%; in the experiment with SF-295 CNS, -13.1% (active); with SF-539 CNS, 0.564% (active); in the experiment on UACC-257 melanoma, 33.9%. For the same compound, the growth in the experiment on M14 melanoma is 32.3%.
For `CN(C)c1ccc(/C=C2\C=C(c3nc4ccccc4s3)OC2=O)cc1`, the growth with NCI-H23 lung is 91.9%; with NCI-H322M lung, 93.2%; in the experiment with HOP-62 NSCLC, 91.7%; in the experiment with NCI-H460 lung, 95.2%; with HOP-92 NSCLC it was 77.8%; in the experiment with NCI-H522 lung it was 89.4%. Also, the growth with A549/ATCC NSCLC was 94.7%; in the experiment on 786-0 renal, 102%; in the experiment on COLO 205 colon, 102%; with DU-145 prostate, 104%; in the experiment on K-562 leukemia, 83.8%; in the experiment on MALME-3M melanoma it was 98.3%. The growth in the experiment with MDA-MB-231 breast is 73.9%; with RXF 393 renal, 110%; with SF-268 CNS, 98.6%; in the experiment with SF-295 CNS it was 92%; with SF-539 CNS, 104%; in the experiment with UACC-257 melanoma it was 114%. Further, the growth in the experiment on M14 melanoma is 101%.
Turning to `CC(=O)Nc1sc2c(c1-c1nc3ccccc3s1)CNC2`, the growth was 24.9% in the experiment with NCI-H23 lung; 14.5% in the experiment with NCI-H322M lung; 18.6% with HOP-62 NSCLC; 8.68% (active) with NCI-H460 lung; 0.851% (active) in the experiment with HOP-92 NSCLC; -12.5% (active) in the experiment on NCI-H522 lung. In addition, the growth with A549/ATCC NSCLC was 14.1%; with 786-0 renal it was 28.4%; in the experiment on COLO 205 colon, 8.21% (active); with DU-145 prostate, 25.6%; in the experiment on K-562 leukemia, 13.2%; in the experiment with MALME-3M melanoma it was 19%. In addition, the growth in the experiment with MDA-MB-231 breast is 21.9%; in the experiment on RXF 393 renal, 18%; with SF-268 CNS, 40.4%; in the experiment with SF-295 CNS, 13.3%; in the experiment with SF-539 CNS it was 28.4%; with UACC-257 melanoma it was 27.6%. Also, the growth with M14 melanoma is 21.9%.
As to `COC(=O)c1sccc1-c1cc(O)c(C(=O)Nc2ccccc2)s1`, the growth was 83% in the experiment with NCI-H23 lung; 93.3% in the experiment with NCI-H322M lung; 92.2% in the experiment with HOP-62 NSCLC; 104% with NCI-H460 lung; 97.9% in the experiment with HOP-92 NSCLC; 90.9% in the experiment on NCI-H522 lung. Besides, the growth in the experiment with A549/ATCC NSCLC is 91.5%; with 786-0 renal, 106%; in the experiment with COLO 205 colon, 102%; with DU-145 prostate, 99.1%; in the experiment on K-562 leukemia, 91.6%; in the experiment on MALME-3M melanoma, 84.5%. For the same compound, the growth in the experiment with MDA-MB-231 breast is 91.5%; with RXF 393 renal, 115%; with SF-268 CNS it was 91.7%; with SF-295 CNS, 99.4%; in the experiment on SF-539 CNS, 98.8%; with UACC-257 melanoma, 91.6%. In addition, in the experiment on M14 melanoma, the growth is 93.3%.
With `CN(C)CCC(=O)C1CC1`, the growth in the experiment with NCI-H23 lung is 97%; with NCI-H322M lung, 98.4%; with HOP-62 NSCLC, 91.2%; with NCI-H460 lung it was 103%; with HOP-92 NSCLC, 101%; with NCI-H522 lung, 97.1%. In addition, the growth was 103% in the experiment on A549/ATCC NSCLC; 99.4% in the experiment with 786-0 renal; 112% in the experiment on COLO 205 colon; 111% with DU-145 prostate; 102% in the experiment with K-562 leukemia; 102% with MALME-3M melanoma. For the same compound, the growth with MDA-MB-231 breast is 103%; with RXF 393 renal, 104%; in the experiment with SF-268 CNS, 102%; in the experiment with SF-295 CNS, 116%; in the experiment with SF-539 CNS, 107%; with UACC-257 melanoma, 91.7%.
For the compound `O=C1CCC(C(=O)N/N=C/c2cc(F)ccc2F)N1` (stereo unspecified), the growth was 95.3% in the experiment with NCI-H23 lung; 99.7% with NCI-H322M lung; 103% in the experiment with HOP-62 NSCLC; 101% in the experiment on NCI-H460 lung; 95.4% in the experiment with HOP-92 NSCLC; 93.7% with NCI-H522 lung. In addition, the growth was 97.6% with A549/ATCC NSCLC; 103% with 786-0 renal; 110% with COLO 205 colon; 110% with DU-145 prostate; 97.1% with K-562 leukemia; 95.1% with MALME-3M melanoma. For the same compound, the growth with MDA-MB-231 breast is 111%; in the experiment with RXF 393 renal it was 108%; in the experiment on SF-268 CNS, 97.2%; with SF-295 CNS, 99.5%; in the experiment on SF-539 CNS, 101%; with UACC-257 melanoma, 103%. Besides, in the experiment on M14 melanoma, the growth is 104%.
